Laboratory results reported in paper PMC6212790, “How bacterial xenogeneic silencer rok distinguishes foreign from self DNA in its resident genome”.
Over roughly 33,000 sequences, “e-score” has its median near -0.037; the highest 2% begin near 0.34. This is one part of a sample in which the highest values are shown more often than they occur.

The sequences below were run against T1, GST-Rok (full length) (Bacillus subtilis subsp. subtilis str. …, UniProt O34857 1-191) (assay: protein binding microarray; Rok is a gene silencer of Bacillus subtilis; high values mean tight binding). Details: protein: recombinant; tags: GST (pTH5325, pDEST15-Magic modified); dsDNA, one strand shown.
T1 sequence: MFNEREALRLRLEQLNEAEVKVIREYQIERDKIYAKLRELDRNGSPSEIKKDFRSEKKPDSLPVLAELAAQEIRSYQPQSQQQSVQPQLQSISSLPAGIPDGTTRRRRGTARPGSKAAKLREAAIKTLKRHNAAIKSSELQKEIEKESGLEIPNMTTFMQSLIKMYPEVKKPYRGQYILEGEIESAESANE
In short: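 Every oligonucleotide joins a 25-mer constant primer to a 35-mer variable part drawn from a de Bruijn sequence of order 10, so each non-palindromic 8-mer appears at least 32 times and each palindromic 8-mer 16 times. The preference for every 8-mer is reported as a unitless, rank-based enrichment score (E-score). This score spans 0.5 for the most favored 8-mer to −0.5 for the most disfavored.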

Which binding signal does the source give for AATTACCG here?
The binding signal was 0.32 E-score.

With AGATAGAG as the sequence, how does the binding signal read?
Its binding signal is 0.026 E-score.

With ATATTAAA as the sequence, how does the binding signal read?
Its binding signal is 0.377 E-score.

Which binding signal does the source give for ACCACAAG here?
Its binding signal is -0.065 E-score.

Which binding signal does the source give for ATTCTATA here?
Its binding signal is 0.247 E-score.

With AGCGGTAC as the sequence, how does the binding signal read?
Its binding signal is -0.166 E-score.

How did the binding signal turn out when ATAACTAG was run?
Its binding signal is 0.243 E-score.

ACGTGGGC was tested. Which binding signal did it give?
The binding signal was -0.0245 E-score.

With GAATATTA as the sequence, how does the binding signal read?
The binding signal was 0.0406 E-score.

For CTTAATGC, which binding signal is on record?
The binding signal was 0.13 E-score.

Which binding signal does the source give for GCGACTGA here?
The binding signal was 0.0748 E-score.

For CGAATCTA, which binding signal is on record?
The binding signal was 0.305 E-score.

Which binding signal does the source give for CGATATCG here?
The binding signal was 0.243 E-score.

How did the binding signal turn out when AAGTAACA was run?
Its binding signal is 0.207 E-score.

Which binding signal does the source give for AGTTAAGC here?
The binding signal was -0.0477 E-score.

How did the binding signal turn out when AAGCGACT was run?
Its binding signal is 0.0908 E-score.

With CCAAACGA as the sequence, how does the binding signal read?
Its binding signal is 0.042 E-score.

CTCAACTA was tested. Which binding signal did it give?
The binding signal was 0.13 E-score.

With CTCCCAAC as the sequence, how does the binding signal read?
The binding signal was -0.0944 E-score.

For AATAGTTA, which binding signal is on record?
The binding signal was 0.372 E-score.

With CATTACCA as the sequence, how does the binding signal read?
The binding signal was 0.14 E-score.

AAATGTAG was tested. Which binding signal did it give?
Its binding signal is 0.297 E-score.

Which binding signal does the source give for AACGACGA here?
Its binding signal is 0.183 E-score.

Which binding signal does the source give for GCTAACTA here?
The binding signal was 0.341 E-score.

How did the binding signal turn out when AAACCAAA was run?
The binding signal was -0.0651 E-score.

CCCGTTCA was tested. Which binding signal did it give?
Its binding signal is -0.154 E-score.

With TAAAATTA as the sequence, how does the binding signal read?
Its binding signal is 0.199 E-score.

For AAACTACG, which binding signal is on record?
The binding signal was 0.377 E-score.

How did the binding signal turn out when CACAAAAC was run?
The binding signal was 0.0504 E-score.

How did the binding signal turn out when ACTGTCAC was run?
The binding signal was 0.011 E-score.

CTAGTATA was tested. Which binding signal did it give?
The binding signal was 0.409 E-score.

How did the binding signal turn out when AAATACTG was run?
Its binding signal is 0.327 E-score.

Which binding signal does the source give for ACCGGCAA here?
Its binding signal is -0.0643 E-score.

CCATATAG was tested. Which binding signal did it give?
Its binding signal is 0.0758 E-score.

Which binding signal does the source give for CTAACGAG here?
Its binding signal is 0.0146 E-score.

For AAAACTAA, which binding signal is on record?
The binding signal was 0.254 E-score.

With ACGGTTAG as the sequence, how does the binding signal read?
Its binding signal is -0.0112 E-score.

GACCCAGA was tested. Which binding signal did it give?
The binding signal was -0.174 E-score.

GATAACTA was tested. Which binding signal did it give?
The binding signal was 0.222 E-score.

For CTGCGCTA, which binding signal is on record?
Its binding signal is -0.143 E-score.

For GATAGTAC, which binding signal is on record?
The binding signal was 0.18 E-score.

How did the binding signal turn out when TATATAAA was run?
The binding signal was 0.399 E-score.

For ACTAGTCT, which binding signal is on record?
The binding signal was 0.248 E-score.

For ACTAGAAC, which binding signal is on record?
The binding signal was 0.296 E-score.

With GAAAACTA as the sequence, how does the binding signal read?
Its binding signal is 0.346 E-score.

For CTAAAGAG, which binding signal is on record?
Its binding signal is 0.00604 E-score.

With ACGGTAGG as the sequence, how does the binding signal read?
Its binding signal is 0.137 E-score.

For AGTACAAA, which binding signal is on record?
Its binding signal is 0.343 E-score.

CTAAGGCC was tested. Which binding signal did it give?
Its binding signal is -0.158 E-score.

For GTTTTATA, which binding signal is on record?
The binding signal was 0.141 E-score.

Which binding signal does the source give for CAAGTATA here?
The binding signal was 0.204 E-score.

With CAGTAACG as the sequence, how does the binding signal read?
The binding signal was 0.112 E-score.

For AGAAACTC, which binding signal is on record?
Its binding signal is 0.158 E-score.

For ACTCCTAT, which binding signal is on record?
Its binding signal is 0.122 E-score.

For AAATTTAG, which binding signal is on record?
Its binding signal is 0.163 E-score.

With ACTTCGTC as the sequence, how does the binding signal read?
The binding signal was -0.0747 E-score.

With CTTATAGA as the sequence, how does the binding signal read?
Its binding signal is 0.112 E-score.

Which binding signal does the source give for ATTATTAC here?
Its binding signal is 0.382 E-score.

For GTACCTAC, which binding signal is on record?
Its binding signal is 0.353 E-score.

For TAGAAGAA, which binding signal is on record?
The binding signal was 0.109 E-score.

How did the binding signal turn out when ACTGCCAC was run?
The binding signal was -0.0928 E-score.

ATTTTCTA was tested. Which binding signal did it give?
The binding signal was 0.397 E-score.

For CATGGTAG, which binding signal is on record?
Its binding signal is 0.168 E-score.

For CGTAGTCC, which binding signal is on record?
Its binding signal is -0.0635 E-score.

Which binding signal does the source give for TGATGTAA here?
The binding signal was 0.134 E-score.

For AGTCTCTA, which binding signal is on record?
Its binding signal is 0.0503 E-score.

How did the binding signal turn out when ACTATAGT was run?
Its binding signal is 0.409 E-score.

How did the binding signal turn out when GTACCAGA was run?
Its binding signal is -0.0447 E-score.

AGCCCAAC was tested. Which binding signal did it give?
The binding signal was -0.175 E-score.

How did the binding signal turn out when GTATAATA was run?
Its binding signal is 0.407 E-score.

How did the binding signal turn out when AATAAATA was run?
The binding signal was 0.345 E-score.

How did the binding signal turn out when ATACTAAG was run?
The binding signal was 0.175 E-score.

For CAGTCCAA, which binding signal is on record?
The binding signal was -0.0763 E-score.

With CGATATTC as the sequence, how does the binding signal read?
The binding signal was 0.194 E-score.

With GCTCTCAA as the sequence, how does the binding signal read?
The binding signal was -0.174 E-score.

With CAAAAAAC as the sequence, how does the binding signal read?
The binding signal was 0.0394 E-score.

For ATACATCA, which binding signal is on record?
The binding signal was 0.191 E-score.

How did the binding signal turn out when GCTATCAA was run?
Its binding signal is 0.164 E-score.

GTGACGTA was tested. Which binding signal did it give?
The binding signal was 0.0931 E-score.

For AACTTTCG, which binding signal is on record?
Its binding signal is -0.0406 E-score.

How did the binding signal turn out when GGTAAAAA was run?
The binding signal was 0.349 E-score.

CTAGAGAA was tested. Which binding signal did it give?
Its binding signal is 0.193 E-score.

AAAAGCGC was tested. Which binding signal did it give?
Its binding signal is -0.0281 E-score.

How did the binding signal turn out when ATAATACG was run?
The binding signal was 0.349 E-score.

Which binding signal does the source give for ATTTAGTG here?
The binding signal was 0.166 E-score.

How did the binding signal turn out when CTAGAAAA was run?
The binding signal was 0.291 E-score.
